As usually defined, the AC50 is the concentration at which the activity in the assay is half-maximal.

Active and inactive are the calls of the source. The calls were made as follows: active = hit-call score of the fitted dose curve at least 0.9, where 1 is the maximum; inactive = score below 0.9.

This experiment is described as follows: BSK_3C_TissueFactor: BioMAP Diversity Plus: 3C Assay for Tissue Factor Biomarker Activity (AID 2282997). The conditions noted are these: BioMAP 3C HUVEC, tissue factor biomarker readout; actives raise or lower the signal. As for the experimental part:
BSK_3C is a cell-based, multiplexed-readout assay that uses umbilical vein endothelium, a human vascular primary cell, with measurements taken at 24 hours after chemical dosing in a 96-well plate.BSK_3C_TissueFactor is an assay component measured in the BSK_3C assay. It measures Tissue Factor antibody related to regulation of gene expression using ELISA technology.Data from the assay component BSK_3C_TissueFactor was analyzed into 1 assay endpoint. This assay endpoint, BSK_3C_TissueFactor, was analyzed with bidirectional fitting relative to DMSO as the negative control and baseline of activity. Using a type of binding reporter, gain or loss-of-signal activity can be used to understand changes in the signaling as they relate to the gene F3. Furthermore, this assay endpoint can be referred to as a primary readout, because this assay has produced multiple assay endpoints where this one serves a signaling function. To generalize the intended target to other relatable targets, this assay endpoint is annotated to the cytokine intended target family, where the subfamily is coagulation factor.
The levels of cell surface (or secreted, indicated by the prefix "s") biomarker endpoints were measured by ELISA. Overt cytotoxicity to cells in confluent adherent cultures (all systems other than the BT system) was assessed by measuring total protein levels using sulforhodamine B (SRB) staining in parallel cultures at the time of biomarker measurements, indicated as SRB endpoints. For proliferation assays for adherent cell types, individual cell types are cultured at sub-confluence and relative cell numbers quantified by SRB staining at time points optimized for each system (48 h: 3C and CASM3C systems; 72 h: BT and HDF3CGF systems; 96 h: SAg system). SRB was performed by staining cells with 0.1% SRB after fixation with 10% TCA and reading wells at 560 nm.Viability and proliferation of PBMC (T cells) was quantified by Alamar Blue reduction for the SAg and BT systems. For PBMC viability (referred to as PBMC Cytotoxicity within the assay endpoint names), cells were plated (75,000/well in a 96-well plate) and then chemical samples added for 1 h before addition of activators, SEB and TSST-1 (20 ng/mL final concentration each). Cells were incubated for 90 h. Then, Alamar Blue (20 uL/well) (Invitrogen, Cat DAL1100) was added for 6 h, and the plates were read with a fluorescence microplate reader at 546/580 nm (excitation/emission). For PBMC proliferation, cells were plated and activated as above but incubated for only 16 h prior to addition of Alamar Blue. Plates were read after 6 h.
Regarding `OCCOc1ccccc1`, the result was inactive.

Consider `CC(C)N(C(=O)COc1nnc(C(F)(F)F)s1)c1ccc(F)cc1`, for which the result was inactive.

Take `N#CN`: the outcome was inactive.

Consider `CCCN(CCC)c1c([N+](=O)[O-])cc(C(F)(F)F)cc1[N+](=O)[O-]`, for which the outcome was inactive.

Take `CCCN(CCOc1c(Cl)cc(Cl)cc1Cl)C(=O)n1ccnc1`: the result was inactive.

`ClC1C(Cl)C(Cl)C(Cl)C(Cl)C1Cl` (stereo not given): the result was inactive.

Turning to `CNC(=O)Oc1ccccc1OC(C)C`, the result was inactive.

As to `O=S1OCC2C(CO1)C1(Cl)C(Cl)=C(Cl)C2(Cl)C1(Cl)Cl` (stereo not given), the AC50 is 29 µM (active).

In the case of `Oc1ccc(Cl)cc1Cc1ccccc1`, the half-maximal activity concentration (AC50) was 32.4 µM (active) [middle of 7 runs].

On to `COP(=O)(OC)OC=C(Cl)Cl`, for which the result was inactive.

As for `CCC(C)(NC(=O)c1cc(Cl)c(C)c(Cl)c1)C(=O)CCl` (stereo not given), the AC50 is 5.41 µM (active).

With `O=C(NC(=O)c1c(F)cccc1F)Nc1ccc(OC(F)(F)C(F)OC(F)(F)F)c(Cl)c1` (stereo not given), the result was inactive.

In the case of `CN1CSC(=S)N(C)C1`, the result was inactive.

As for `Oc1cc(Cl)ccc1Oc1ccc(Cl)cc1Cl`, the AC50 is 13.8 µM (active) [middle of 4 runs].

Consider `[2H]C1([2H])[n+]2ccccc2-c2cccc[n+]2C1([2H])[2H]`, for which the result was inactive.

For `CCC(C)Nc1c([N+](=O)[O-])cc(C(C)(C)C)cc1[N+](=O)[O-]` (stereo not given), the outcome was inactive.

For `CNC(=O)/C=C(\C)OP(=O)(OC)OC`, the outcome was inactive.

Turning to `COP(=S)(OC)Oc1ccc(SC)c(C)c1`, the result was inactive.

Turning to `COc1nn(CSP(=S)(OC)OC)c(=O)s1`, the result was inactive.

On to `CCN(CC)C(=O)SCc1ccc(Cl)cc1`, for which the result was inactive.

For the molecule `CC1(C)C(C=C(Cl)Cl)C1C(=O)OC(C#N)c1ccc(F)c(Oc2ccccc2)c1` (stereo not given), the result was inactive.

Consider `CC(C)OC(=O)Nc1cccc(Cl)c1`, for which the outcome was inactive.

Take `COC(=O)c1ccccc1S(=O)(=O)NC(=O)N(C)c1nc(C)nc(OC)n1`: the result was inactive.

`O=C(Nc1ccccc1)Nc1cnns1`: the result was inactive.

For the molecule `CCS(=O)(=O)c1cccnc1S(=O)(=O)NC(=O)Nc1nc(OC)cc(OC)n1`, the outcome was inactive.

As to `O=S(=O)(O)C(F)(F)C(F)(F)C(F)(F)C(F)(F)C(F)(F)C(F)(F)C(F)(F)C(F)(F)F`, the outcome was inactive.

Turning to `CNC(=O)CSP(=S)(OC)OC`, the outcome was inactive.

Take `CC(C)(C)C(O)/C(=C\c1ccc(Cl)cc1Cl)n1cncn1` (stereo not given): the AC50 was 36.7 µM (active).

For the molecule `CCc1ccc(C(=O)NN(C(=O)c2cc(C)cc(C)c2)C(C)(C)C)cc1`, the result was inactive.

As for `CCOC1Oc2ccc(OS(C)(=O)=O)cc2C1(C)C` (stereo not given), the result was inactive.

Turning to `COC(=O)c1ccccc1S(=O)(=O)NC(=O)Nc1nc(C)nc(OC)n1`, the outcome was inactive.

On to `O=C(O)C(F)(F)C(F)(F)C(F)(F)C(F)(F)C(F)(F)C(F)(F)C(F)(F)F`, for which the result was inactive.

As to `O=C(O)CCCOc1ccc(Cl)cc1Cl`, the result was inactive.

As for `Clc1ccccc1-c1nnc(-c2ccccc2Cl)nn1`, the result was inactive.

As to `O=[N+]([O-])/N=C1\NCCN1Cc1ccc(Cl)nc1`, the result was inactive.

In the case of `CC1(c2ccc(Oc3ccccc3)cc2)OC(=O)N(Nc2ccccc2)C1=O` (stereo not given), the AC50 was 29.5 µM (active).

With `COC(=O)c1ccccc1CS(=O)(=O)NC(=O)Nc1nc(OC)cc(OC)n1`, the result was inactive.

For the molecule `COP(=S)(OC)Oc1ccc([N+](=O)[O-])cc1`, the outcome was inactive.

Regarding `Cc1[nH]c(=O)n(C(C)(C)C)c(=O)c1Cl`, the result was inactive.

`C[C@H]1[C@H](c2ccc(Cl)cc2)SC(=O)N1C(=O)NC1CCCCC1`: the outcome was inactive.

The values above are taken from PubChem BioAssay (EPA / NIEHS).
